Hit rate of the full screen: of about 5,500 compounds, about 2,000 (36%) were called active. Another 18% or so got no clear call; they are omitted. No stated cut-off is given here; in the data, active means normalized growth mostly below about 0.91 (no sharp cut-off); inconclusive means no clear call, values can overlap the other calls; inactive means mostly above about 0.92. The list shows a part of the results.
Test: chemical genetic growth profiling, strain panel (AID 1159580);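 further: tested at 20 µM; growth read once vehicle control cultures reached saturation at 30 °C; 1 = growth at the plate median or of vehicle wells; lower values mean less growth of the strain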
Conditions: growth OD
[1] = S. cerevisiae deletion strains, locus YDL101C, strain DUN1, hits give low values
[2] = S. cerevisiae deletion strains, locus YHR030C, strain SLT2, hits give low values

Measured: normalized growth

Cc1ccc(NC(=O)CC#N)c(C)c1
inactive: S. cerevisiae deletion strains, locus YAL013W, strain DEP1, hits give low values 1.01 | S. cerevisiae deletion strains, locus YBR229C, strain ROT2, hits give low values 1 | [1] 0.979 | S. cerevisiae deletion strains, locus YDL134C, strain PPH21, hits give low values 1.01 | S. cerevisiae deletion strains, locus YDR150W, strain NUM1, hits give low values 0.895 | S. cerevisiae deletion strains, locus YEL061C, strain CIN8, hits give low values 1.03 | S. cerevisiae deletion strains, locus YGR078C, strain PAC10, hits give low values 1.01 | S. cerevisiae deletion strains, locus YGR229C, strain SMI1, hits give low values 0.986 | [2] 0.959 | S. cerevisiae deletion strains, locus YHR087W, strain rtc3, hits give low values 0.995 | S. cerevisiae deletion strains, locus YJR043C, strain POL32, hits give low values 0.96 | S. cerevisiae deletion strains, locus YJR075W, strain HOC1, hits give low values 1.04 | S. cerevisiae deletion strains, locus YKL190W, strain CNB1, hits give low values 0.998 | S. cerevisiae deletion strains, locus YLR039C, strain RIC1, hits give low values 0.974 | S. cerevisiae deletion strains, locus YLR058C, strain SHM2 (second series), hits give low values 1 | S. cerevisiae deletion strains, locus YLR085C, strain ARP6, hits give low values 1.05 | S. cerevisiae deletion strains, locus YLR262C, strain YPT6, hits give low values 0.973 | S. cerevisiae deletion strains, locus YML094W, strain GIM5, hits give low values 1.04 | S. cerevisiae deletion strains, locus YMR219W, strain ESC1, hits give low values 1.02 | S. cerevisiae deletion strains, locus YMR263W, strain SAP30, hits give low values 0.998 | S. cerevisiae deletion strains, locus YMR307W, strain GAS1, hits give low values 1.03 | S. cerevisiae deletion strains, locus YNL153C, strain GIM3, hits give low values 1.01 | S. cerevisiae deletion strains, locus YNL298W, strain CLA4 (second series), hits give low values 0.988 | S. cerevisiae deletion strains, locus YNL322C, strain KRE1, hits give low values 1.01 | S. cerevisiae deletion strains, locus YNR030W, strain Alg12, hits give low values 1.02 | S. cerevisiae deletion strains, locus YOL006C, strain TOP1, hits give low values 0.951 | S. cerevisiae deletion strains, locus YPL055C, strain LGE1, hits give low values 1.1 | S. cerevisiae deletion strains, locus YPL241C, strain CIN2, hits give low values 1.03 | S. cerevisiae deletion strains, locus YPR135W, strain CTF4, hits give low values 1.01 | S. cerevisiae strains, strain wild type, hits give low values 0.976

O=C(Nc1ccc(SC(F)(F)F)cc1)Nc1ccc(Oc2cccc(C(F)(F)F)c2)nc1
inactive: S. cerevisiae deletion strains, locus YAR019C, strain CDC15, hits give low values 0.995 | S. cerevisiae deletion strains, locus YBL105C, strain PKC1, hits give low values 0.989 | S. cerevisiae deletion strains, locus YBR135W, strain CKS1, hits give low values 0.992 | S. cerevisiae deletion strains, locus YBR136W, strain MEC1, hits give low values 0.987 | S. cerevisiae deletion strains, locus YBR160W, strain CDC28, hits give low values 0.992 | S. cerevisiae deletion strains, locus YDL017W, strain CDC7, hits give low values 0.996 | S. cerevisiae deletion strains, locus YDL028C, strain MPS1, hits give low values 0.988 | [1] 0.997 | S. cerevisiae deletion strains, locus YDL108W, strain KIN28, hits give low values 0.993 | S. cerevisiae deletion strains, locus YDL132W, strain cdc53, hits give low values 0.995 | S. cerevisiae deletion strains, locus YDL214C, strain PRR2, hits give low values 0.941 | S. cerevisiae deletion strains, locus YDR052C, strain DBF4, hits give low values 0.996 | S. cerevisiae deletion strains, locus YDR054C, strain cdc34, hits give low values 0.994 | S. cerevisiae deletion strains, locus YDR226W, strain ADK1, hits give low values 0.987 | S. cerevisiae deletion strains, locus YDR477W, strain SNF1, hits give low values 0.982 | S. cerevisiae deletion strains, locus YER123W, strain YCK3, hits give low values 0.949 | S. cerevisiae deletion strains, locus YER133W, strain GLC7, hits give low values 0.95 | S. cerevisiae deletion strains, locus YFL009W, strain cdc4, hits give low values 0.988 | S. cerevisiae deletion strains, locus YFL029C, strain CAK1, hits give low values 0.996 | S. cerevisiae deletion strains, locus YFR003C, strain YPI1, hits give low values 0.991 | S. cerevisiae deletion strains, locus YFR019W, strain FAB1, hits give low values 0.921 | S. cerevisiae deletion strains, locus YFR028C, strain CDC14, hits give low values 0.999 | S. cerevisiae deletion strains, locus YGR040W, strain KSS1, hits give low values 0.975 | S. cerevisiae deletion strains, locus YGR052W, strain FMP48, hits give low values 0.973 | S. cerevisiae deletion strains, locus YGR092W, strain DBF2, hits give low values 0.995 | S. cerevisiae deletion strains, locus YHR079C, strain IRE1, hits give low values 0.883 | S. cerevisiae deletion strains, locus YHR082C, strain KSP1, hits give low values 1.05 | S. cerevisiae deletion strains, locus YHR205W, strain SCH9, hits give low values 0.957 | S. cerevisiae deletion strains, locus YIL147C, strain SLN1, hits give low values 0.994 | S. cerevisiae deletion strains, locus YJL095W, strain BCK1, hits give low values 0.975 | S. cerevisiae deletion strains, locus YJL128C, strain PBS2, hits give low values 0.946 | S. cerevisiae deletion strains, locus YJL157C, strain FAR1, hits give low values 0.937 | S. cerevisiae deletion strains, locus YJR016C, strain ILV3, hits give low values 1 | S. cerevisiae deletion strains, locus YJR066W, strain TOR1 (second series), hits give low values 1.02 | S. cerevisiae deletion strains, locus YJR066W, strain TOR1, hits give low values 1.02 | S. cerevisiae deletion strains, locus YKL048C, strain ELM1, hits give low values 0.972 | S. cerevisiae deletion strains, locus YKL067W, strain YNK1, hits give low values 0.956 | S. cerevisiae deletion strains, locus YKL101W, strain HSL1, hits give low values 0.949 | S. cerevisiae deletion strains, locus YKL193C, strain SDS22, hits give low values 1 | S. cerevisiae deletion strains, locus YKL203C, strain TOR2, hits give low values 0.991 | S. cerevisiae deletion strains, locus YLR113W, strain HOG1, hits give low values 0.873 | S. cerevisiae deletion strains, locus YLR133W, strain CKI1, hits give low values 0.954 | S. cerevisiae deletion strains, locus YLR403W, strain SFP1, hits give low values 0.977 | S. cerevisiae deletion strains, locus YML070W, strain DAK1, hits give low values 0.964 | S. cerevisiae deletion strains, locus YMR001C, strain CDC5, hits give low values 0.996 | S. cerevisiae deletion strains, locus YMR205C, strain PFK2 (second series), hits give low values 0.974 | S. cerevisiae deletion strains, locus YMR277W, strain FCP1, hits give low values 0.996 | S. cerevisiae deletion strains, locus YNL006W, strain LST8, hits give low values 0.989 | S. cerevisiae deletion strains, locus YNL020C, strain ARK1, hits give low values 0.947 | S. cerevisiae deletion strains, locus YNL161W, strain CBK1, hits give low values 0.984 | S. cerevisiae deletion strains, locus YNL183C, strain NPR1, hits give low values 1.01 | S. cerevisiae deletion strains, locus YNL207W, strain RIO2, hits give low values 0.996 | S. cerevisiae deletion strains, locus YNL222W, strain SSU72, hits give low values 0.991 | S. cerevisiae deletion strains, locus YNL307C, strain MCK1 (second series), hits give low values 0.884 | S. cerevisiae deletion strains, locus YOL078W, strain AVO1, hits give low values 1 | S. cerevisiae deletion strains, locus YOL136C, strain PFK27, hits give low values 0.907 | S. cerevisiae deletion strains, locus YOR061W, strain CKA2, hits give low values 0.983 | S. cerevisiae deletion strains, locus YOR119C, strain RIO1, hits give low values 1.03 | S. cerevisiae deletion strains, locus YOR231W, strain MKK1, hits give low values 0.958 | S. cerevisiae deletion strains, locus YOR329C, strain SCD5, hits give low values 0.984 | S. cerevisiae deletion strains, locus YPL031C, strain PHO85, hits give low values 0.97 | S. cerevisiae deletion strains, locus YPL153C, strain RAD53, hits give low values 0.99 | S. cerevisiae deletion strains, locus YPL204W, strain HRR25, hits give low values 0.958 | S. cerevisiae deletion strains, locus YPL209C, strain IPL1, hits give low values 0.992 | S. cerevisiae deletion strains, locus YPL256C, strain CLN2, hits give low values 0.897 | S. cerevisiae deletion strains, locus YPR025C, strain CCL1, hits give low values 0.988 | S. cerevisiae deletion strains, locus YPR106W, strain ISR1, hits give low values 0.992 | S. cerevisiae deletion strains, locus YPR111W, strain DBF20, hits give low values 0.972 | S. cerevisiae deletion strains, strain NNK1, hits give low values 0.999 | S. cerevisiae deletion strains, strain TSCII, hits give low values 1
active: [2] 0.769
